According to PubChem BioAssay AID1159580 (chemical genetic matrix, 2015):
Values joined by “and” are separate entries in the source; they are usually repeats but may differ in a detail not shown here. Identical values can stand only once. In all, about 5,500 compounds went through this assay and about 2,000 (36%) were called active. Roughly 18% stayed inconclusive and do not appear here. No stated cut-off is given here; in the data, active means normalized growth mostly below about 0.91 (no sharp cut-off); inconclusive means no clear call, values can overlap the other calls; inactive means mostly above about 0.92. This is one part of the list.

Assay: chemical genetic growth profiling, strain panel (AID 1159580);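 further: tested at 20 µM; growth read once vehicle control cultures reached saturation at 30 °C; 1 = growth at the plate median or of vehicle wells; lower values mean less growth of the strain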
Settings: S. cerevisiae deletion strains, growth OD

Measured: normalized growth

CC1(C)CC2C1CCC1(C)OC2(C)CCC1O (stereo not given)
inactive: locus YAL021C, strain ccr4, active compounds read low 1.02 | locus YAL026C, strain drs2, active compounds read low 1.05 | locus YAL030W, strain snc1, active compounds read low 1.03 | locus YBL061C, strain skt5, active compounds read low 1.03 | locus YBR009C, strain hhf1, active compounds read low 1.03 | locus YBR021W, strain FUR4, active compounds read low 1.03 | locus YBR023C, strain chs3, active compounds read low 1.03 | locus YBR171W, strain sec66, active compounds read low 1.03 | locus YBR229C, strain ROT2, active compounds read low 1.02 | locus YBR231C, strain swc5, active compounds read low 1.02 | locus YBR279W, strain paf1, active compounds read low 1.02 | locus YCL011C, strain gbp2, active compounds read low 1.02 | locus YCL016C, strain dcc1, active compounds read low 1.01 | locus YCL029C, strain bik1, active compounds read low 1.01 | locus YCL061C, strain MRC1, active compounds read low 1.03 | locus YCL069W, strain vba3, active compounds read low 1.03 | locus YCR088W, strain abp1, active compounds read low 1.02 | locus YDL005C, strain med2, active compounds read low 1.03 | locus YDL035C, strain GPR1, active compounds read low 0.989 | locus YDL040C, strain nat1, active compounds read low 1.01 | locus YDL074C, strain BRE1, active compounds read low 1.02 | locus YDL101C, strain DUN1, active compounds read low 1.03 | locus YDL185W, strain tfp1, active compounds read low 1.01 | locus YDL192W, strain arf1, active compounds read low 1 | locus YDR001C, strain nth1, active compounds read low 1.02 | locus YDR069C, strain doa4, active compounds read low 1.02 | locus YDR101C, strain arx1, active compounds read low 0.993 | locus YDR137W, strain rgp1, active compounds read low 1.03 | locus YDR159W, strain sac3, active compounds read low 1.03 | locus YDR162C, strain NBP2, active compounds read low 1.02 | locus YDR195W, strain ref2 1.02 | locus YDR297W, strain sur2, active compounds read low 1.04 | locus YDR318W, strain mcm21, active compounds read low 0.994 | locus YDR334W, strain swr1, active compounds read low 1.03 | locus YDR335W, strain msn5, active compounds read low 1.02 | locus YDR388W, active compounds read low 1.01 | locus YDR392W, strain spt3, active compounds read low 0.958 | locus YDR502C, strain sam2, active compounds read low 1.03 | locus YEL003W, strain gim4, active compounds read low 1.02 | locus YEL037C, strain rad23, active compounds read low 1.02 | locus YEL061C, strain CIN8 (second series), active compounds read low 1.02 | locus YER015W, strain faa2, active compounds read low 1.04 | locus YER016W, strain bim1, active compounds read low 1.02 | locus YER110C, active compounds read low 1.01 | locus YER111C, strain swi4, active compounds read low 1.02 | locus YER155C, strain BEM2 (second series), active compounds read low 1.04 | locus YER155C, strain BEM2, active compounds read low 0.996 | locus YER167W, strain BCK2, active compounds read low 1 | locus YFR010W, strain ubp6, active compounds read low 1.04 | locus YGL078C, strain dbp3, active compounds read low 1.03 | locus YGL086W, strain mad1, active compounds read low 1.02 | locus YGL167C, strain pmr1, active compounds read low 1.03 | locus YGL173C, strain kem1, active compounds read low 1.04 | locus YGL227W, strain vid30, active compounds read low 1.01 | locus YGL240W, strain doc1, active compounds read low 1.03 | locus YGL248W, strain PDE1, active compounds read low 1.07 | locus YGL253W, strain hxk2, active compounds read low 1.04 | locus YGR135W, strain pre9, active compounds read low 1.08 | locus YGR229C, strain SMI1, active compounds read low 0.978 | locus YGR252W, strain gcn5, active compounds read low 1.11 | locus YHR013C, strain ard1, active compounds read low 1.06 | locus YHR027C, strain rpn1, active compounds read low 1.05 | locus YHR030C, strain SLT2, active compounds read low 0.992 and 1.02 | locus YHR079C, strain IRE1 (second series), active compounds read low 1.01 | locus YHR079C, strain IRE1, active compounds read low 1.02 | locus YHR094C, strain hxt1, active compounds read low 1.02 | locus YHR129C, strain ARP1, active compounds read low 1.01 | locus YHR142W, strain chs7, active compounds read low 1.02 | locus YHR200W, strain rpn10, active compounds read low 1.03 | locus YIL066C, strain RNR3, active compounds read low 1.01 | locus YIL073C, strain SPO22, active compounds read low 1.02 | locus YIL125W, strain kgd1, active compounds read low 0.999 | locus YIR030C, strain dcg1, active compounds read low 1 | locus YJL092W, strain hpr5, active compounds read low 1.03 | locus YJL095W, strain BCK1 (second series), active compounds read low 1.03 | locus YJL095W, strain BCK1, active compounds read low 1.09 and 1.03 | locus YJL115W, strain asf1, active compounds read low 1.03 | locus YJL129C, strain trk1, active compounds read low 1.05 | locus YJL134W, strain LCB3, active compounds read low 1 | locus YJL154C, strain vps35, active compounds read low 1.03 | locus YJL164C, strain tpk1, active compounds read low 1.01 | locus YJL166W, strain qcr8, active compounds read low 1.03 | locus YJL168C, strain set2, active compounds read low 1.01 | locus YJL187C, strain SWE1 (second series), active compounds read low 1.05 | locus YJR043C, strain POL32, active compounds read low 0.976 | locus YJR066W, strain TOR1, active compounds read low 0.959 | locus YJR075W, strain HOC1, active compounds read low 1.01 | locus YKL009W, strain mrt4, active compounds read low 0.984 | locus YKL068W, active compounds read low 1 | locus YKL085W, strain MDH1 (second series), active compounds read low 0.978 | locus YKL085W, strain MDH1, active compounds read low 0.978 | locus YKL160W, strain elf1, active compounds read low 1 | locus YKL190W, strain CNB1, active compounds read low 1 | locus YKR001C, strain vps1, active compounds read low 1.03 | locus YKR026C, strain gcn3, active compounds read low 1.03 | locus YKR091W, strain srl3, active compounds read low 1.01 | locus YLL001W, strain dnm1, active compounds read low 0.991 | locus YLL026W, active compounds read low 1.02 | locus YLL041C, strain sdh2, active compounds read low 1.02 | locus YLR027C, strain aat2, active compounds read low 1.02 | locus YLR039C, strain RIC1, active compounds read low 1.05 | locus YLR058C, strain SHM2, active compounds read low 1.03 | locus YLR102C, strain apc9, active compounds read low 1 | locus YLR113W, strain HOG1, active compounds read low 1.03 | locus YLR221C, strain rsa3, active compounds read low 1.04 | locus YLR258W, strain gsy2, active compounds read low 1.01 | locus YLR262C, strain YPT6 (second series), active compounds read low 1.03 | locus YLR268W, strain sec22, active compounds read low 0.981 | locus YLR320W, strain mms22, active compounds read low 1.04 | locus YLR330W, strain CHS5, active compounds read low 1 | locus YLR342W, strain FKS1 (second series), active compounds read low 0.993 | locus YLR342W, strain FKS1, active compounds read low 1.03 | locus YLR357W, strain rsc2, active compounds read low 1.04 | locus YLR370C, strain arc18, active compounds read low 1.02 | locus YLR371W, strain rom2, active compounds read low 1.02 | locus YLR384C, strain iki3, active compounds read low 1.02 | locus YLR418C, strain cdc73, active compounds read low 1.08 | locus YML016C, strain PPZ1, active compounds read low 1.01 | locus YML032C, strain rad52, active compounds read low 1.02 | locus YML120C, strain ndi1, active compounds read low 1.01 | locus YML124C, strain tub3, active compounds read low 1.01 | locus YMR058W, strain fet3, active compounds read low 1.04 | locus YMR078C, strain ctf18, active compounds read low 1.02 | locus YMR125W, strain sto1, active compounds read low 1.05 | locus YMR129W, active compounds read low 1.01 | locus YMR205C, strain PFK2, active compounds read low 1.04 | locus YMR223W, strain ubp8, active compounds read low 1.01 | locus YMR231W, strain pep5, active compounds read low 1.02 | locus YMR263W, strain SAP30, active compounds read low 1.02 | locus YMR307W, strain GAS1, active compounds read low 1.03 | locus YNL067W, strain RPL9B, active compounds read low 1.04 | locus YNL071W, strain lat1, active compounds read low 1.02 | locus YNL183C, strain NPR1, active compounds read low 0.969 | locus YNL209W, strain ssb2, active compounds read low 1.02 | locus YNL233W, strain BNI4, active compounds read low 1.07 | locus YNL248C, strain rpa49, active compounds read low 1.03 | locus YNL250W, strain rad50, active compounds read low 1.04 | locus YNL271C, strain bni1, active compounds read low 1.01 | locus YNL298W, strain CLA4, active compounds read low 1.01 | locus YNL307C, strain MCK1, active compounds read low 1.02 | locus YNL322C, strain KRE1 (second series), active compounds read low 1.02 | locus YNR049C, strain mso1, active compounds read low 1.06 | locus YNR052C, strain pop2, active compounds read low 1.03 | locus YOL012C, strain htz1 1.1 | locus YOL147C, strain pex11, active compounds read low 1.02 | locus YOR001W, strain rrp6, active compounds read low 1.03 | locus YOR061W, strain CKA2, active compounds read low 0.999 | locus YOR069W, strain VPS5, active compounds read low 1 | locus YOR070C, strain gyp1, active compounds read low 1.02 | locus YOR080W, strain dia2, active compounds read low 1.05 | locus YOR083W, strain WHI5, active compounds read low 1 | locus YOR106W, strain vam3, active compounds read low 1 | locus YOR136W, strain idh2, active compounds read low 1.02 | locus YOR144C, strain elg1, active compounds read low 1 | locus YOR184W, strain ser1, active compounds read low 0.981 | locus YOR231W, strain MKK1, active compounds read low 1.02 | locus YOR265W, strain rbl2, active compounds read low 1.03 | locus YOR270C, strain vph1, active compounds read low 1.07 | locus YOR290C, strain snf2, active compounds read low 1.01 | locus YOR316C, strain cot1, active compounds read low 1.02 | locus YPL051W, strain arl3, active compounds read low 1 | locus YPL078C, strain atp4, active compounds read low 1.01 | locus YPL106C, strain sse1, active compounds read low 1.04 | locus YPL240C, strain hsp82, active compounds read low 1.02 | locus YPL256C, strain CLN2, active compounds read low 1.03 | locus YPR119W, strain clb2, active compounds read low 1 | locus YPR141C, strain kar3, active compounds read low 0.987 | locus YPR163C, strain tif3, active compounds read low 1.02 | locus YPR167C, strain met16, active compounds read low 1.01 | strain wtn01, active compounds read low 1
